MT1-MMP txn act – MT1-MMP promoter reporter activation – cell-based, luciferase luminescence, primary screen; hit rate 0.16% among 86,000; HT1080 MT1-MMP promoter luciferase reporter, overnight; hits give high values; activation factor at 10 µM;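 active = activation factor of at least 2 for MT1-MMP transcription at 10 µM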
LYP inh 2 – PTPN22 phosphatase inhibitors, primary screen, biochemical, DiFMUP fluorescence, 2 µM; Tyrosine-protein phosphatase non-receptor type 22 (Homo sapiens), Q9Y2R2; recombinant LYP catalytic domain; inhibition, % at 2 µM; hit rate 0.21% among 96,000; AID 640, 2007;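 active = inhibition at 2 µM at or above a set limit, the screen mean plus 3 SD, cut at about 24% in these data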
Target sequence (Q9Y2R2 whole entry, looked up, the tested form may be a part): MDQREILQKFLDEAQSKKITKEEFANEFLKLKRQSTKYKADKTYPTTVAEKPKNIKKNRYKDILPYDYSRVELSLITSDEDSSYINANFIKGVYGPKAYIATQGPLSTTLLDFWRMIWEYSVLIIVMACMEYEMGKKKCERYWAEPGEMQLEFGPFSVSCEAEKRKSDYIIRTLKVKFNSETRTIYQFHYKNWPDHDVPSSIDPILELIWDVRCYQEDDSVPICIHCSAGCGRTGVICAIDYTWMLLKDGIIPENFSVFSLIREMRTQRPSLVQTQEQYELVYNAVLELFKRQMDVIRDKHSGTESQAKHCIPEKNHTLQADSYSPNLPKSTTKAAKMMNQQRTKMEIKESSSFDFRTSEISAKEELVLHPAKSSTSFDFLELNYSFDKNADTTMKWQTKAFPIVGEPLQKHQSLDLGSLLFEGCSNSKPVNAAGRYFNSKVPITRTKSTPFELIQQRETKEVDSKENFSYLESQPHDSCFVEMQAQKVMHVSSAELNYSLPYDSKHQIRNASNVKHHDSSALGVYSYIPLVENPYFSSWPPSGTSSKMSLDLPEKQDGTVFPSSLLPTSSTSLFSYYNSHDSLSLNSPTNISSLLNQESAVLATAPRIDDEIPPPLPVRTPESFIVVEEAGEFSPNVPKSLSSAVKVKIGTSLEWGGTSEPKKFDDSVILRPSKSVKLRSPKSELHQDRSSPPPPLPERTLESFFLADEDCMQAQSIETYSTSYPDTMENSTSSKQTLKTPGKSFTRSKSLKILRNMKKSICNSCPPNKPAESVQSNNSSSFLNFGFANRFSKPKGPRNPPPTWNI
LYP act – LYP phosphatase activators, primary screen, biochemical, DiFMUP fluorescence, 2 µM; Tyrosine-protein phosphatase non-receptor type 22 (Homo sapiens), Q9Y2R2; recombinant LYP; 0 = plate median, 100 = signal doubled; activation, % at 2 µM; hit rate 0.11% among 96,000;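 active = activation at 2 µM above a set limit, the mean plus 5 SD, cut at about 37% in these data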
PLAP act – PLAP enzyme activators, biochemical, luminescence, HTS; Alkaline phosphatase, placental type (Homo sapiens), P05187; purified PLAP enzyme, luminescent substrate read-out; hits give high values; activation fold at 20 µM; hit rate 1.2% among 96,000; in the data active = activation fold above about 2
TNAP act mid DEA – human TNAP enzyme activators, primary screen, biochemical, luminescent, intermediate phosphate acceptor level; 64,000 tested, under 10 active; purified TNAP, CDP-star luminescence, 100 mM DEA, 30 min; hits give high values; scale: 0 levamisole-inhibited, 1 vehicle-only enzyme; activation factor at 20 µM; Alkaline phosphatase, tissue-nonspecific isozyme (Homo sapiens), P05186; AID 813, 2007;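 active = activation factor of at least 2 at 20 µM, relative to controls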
Of the large screens only hits and unclear results are named; the others gave an inactive call. This is a sample that favours compounds with a hit; in the whole collection about 1.6% have one here.

COC(=O)c1cc(OC)c(OC)cc1NC(=O)c1ccc(C)o1	PLAP act 2.2 (no result: TNAP act mid DEA)
COc1ccc(C2C(=O)N(C3CCCCC3)CC(=O)N2C2CCCCC2)cc1 (stereo not drawn)	LYP inh 2 25 (no result: TNAP act mid DEA)
CC(C)(C)c1ccc(-c2nc(C#N)c(NCc3ccncc3)o2)cc1	MT1-MMP txn act 2
Cc1c2cc(O)c(=O)cc-2oc2cc(O)c(O)cc12	LYP inh 2 94 (no result: MT1-MMP txn act, TNAP act mid DEA)
COc1cccc(/C=N/NC(=O)c2c(-c3ccccc3)noc2C)c1O	PLAP act 2.2 (no result: MT1-MMP txn act, TNAP act mid DEA)
CCCn1cnc2cc(NCc3cccc(OC)c3O)ccc21	PLAP act 2.7
O=C(c1ccc(Br)s1)N1CCN(C/C=C/c2ccccc2)CC1	PLAP act 2 (no result: TNAP act mid DEA)
CC(=O)Nc1ccc(SC(C)C(=O)NC(N)=O)cc1 (stereo not drawn)	none (no result: MT1-MMP txn act, TNAP act mid DEA)
Cc1ccc2nc(C(O)C(O)c3nc4ccc(C)cc4[nH]3)[nH]c2c1 (stereo not drawn)	PLAP act 2.1
N#Cc1nc(COc2ccc(Br)cc2)oc1NCCCn1ccnc1	PLAP act 2.2
Cc1noc(C)c1CSc1nc2[nH]ncc2c(=O)n1-c1ccccc1	none (no result: PLAP act, TNAP act mid DEA)
COCCNC(=O)[C@H](C)/C=C/C(NC(=O)OCc1ccccc1)c1ccc(C(=O)OC)cc1 (stereo partly drawn)	none (no result: LYP inh 2, LYP act, PLAP act, TNAP act mid DEA)
Cc1cc2nc(-c3cccnc3SCC(=O)NCc3ccco3)[nH]c2cc1C	none (no result: PLAP act)
N#C/C(=N\Nc1ccccc1F)C(=N)N1CCCCC1	MT1-MMP txn act 2 (no result: PLAP act, TNAP act mid DEA)
O=C1CC(Cc2ccccc2)C(=O)N1CCCn1ccnc1 (stereo not drawn)	none
CCC/C=C(\CCC)C(NP(=O)(c1ccccc1)c1ccccc1)c1ccc(-c2ccccc2)cc1 (stereo not drawn)	none (no result: LYP inh 2, LYP act, PLAP act, TNAP act mid DEA)
CCN(CC)CC(=O)Nc1ccc(C)cc1Br	none
CNC(=O)C1(CC(C)C)C=CCN1C(=O)c1ccccc1 (stereo not drawn)	none (no result: LYP inh 2, LYP act, PLAP act, TNAP act mid DEA)
O=C(NCC1CCCO1)c1csc2c1CCCCC2 (stereo not drawn)	none
O=C(CN(C(=O)CNC(=O)c1ccco1)c1ccc(Cl)c(Cl)c1)NC1CCCCC1	none
CCC(c1nnc(SCC(=O)Nc2ccc(C(=O)Nc3ccccc3OC)cc2)o1)N(C)C (stereo not drawn)	PLAP act 2.3
O=C(CN1C(=O)CCC1=O)Nc1nc(-c2ccccn2)cs1	PLAP act 2.2, TNAP act mid DEA 15
CCOc1ccc(OCCOc2ncnc3ccccc23)cc1	none (no result: TNAP act mid DEA)
Cc1cnn(CCC(=O)NNC(=S)Nc2cccc(Cl)c2)c1	none (no result: MT1-MMP txn act, TNAP act mid DEA)
Cc1ccc(/C=N/c2sc3c(c2C#N)CCC3)s1	MT1-MMP txn act 2.3
C/C(=N\NC(=O)C1COc2ccccc2O1)c1ccc(C)o1 (stereo not drawn)	PLAP act 2 (no result: MT1-MMP txn act, TNAP act mid DEA)
COc1ccccc1Nc1nc2ccccc2[nH]1	none
Cc1nc(N)sc1-c1csc(Nc2ccccc2)n1	MT1-MMP txn act 2.3
CCCCNC(=S)NNC(=O)c1csc(CC)c1	none (no result: PLAP act, TNAP act mid DEA)
O=C(Cc1ccccc1I)Nc1ccccc1	none (no result: LYP inh 2, LYP act, PLAP act, TNAP act mid DEA)
Cc1ccc(NC(=O)c2ccccc2)cc1OC(=O)c1ccccc1	none (no result: MT1-MMP txn act, TNAP act mid DEA)
Cc1ccc(S(=O)(=O)NCC(=O)N(CC(=O)NC2CCCC2)c2ccc3c(c2)OCCO3)cc1	none
COc1ccc(S(=O)(=O)NCc2ccccn2)c(Cl)c1Cl	PLAP act 2.1
O=C1CCCN1CCCNc1ncnc2c1[nH]c1ccc(Cl)cc12	none
CCOC(=O)CN1C(=O)C(Sc2n[nH]c(-c3ccccc3)n2)CCc2ccccc21 (stereo not drawn)	PLAP act 2 (no result: MT1-MMP txn act, TNAP act mid DEA)
O=C(O)C1CCCCC1C(=O)NCc1ccc(F)cc1 (stereo not drawn)	none
Cc1ccc2c(n1)CC(C)(C)C/C2=N\O	none (no result: PLAP act, TNAP act mid DEA)
Cc1ccc(OCc2nc(C#N)c(NCCCn3ccnc3)o2)cc1	none
OCC(O)C(O)C(O)C(O)C1NCCS1 (stereo not drawn)	none (no result: MT1-MMP txn act, TNAP act mid DEA)
C=C(C)CNC(=S)NNC(=O)c1ccco1	PLAP act 2 (no result: TNAP act mid DEA)
CCOc1ccc(NC(=O)NCCCn2c(C)nc3cc(C)c(C)cc32)cc1	PLAP act 2.2 (no result: TNAP act mid DEA)

Source: PubChem
